Laboratory results as given in PubChem BioAssay AID1637 (Sanford-Burnham Center for Chemical Genomics, 2009).
Hit rate of the full screen: of about 3,700 compounds, fewer than 10 were called active. These entries were drawn from the full list. A number with no mark means an inactive call. How the calls were made is not given here.

Assay: NMR binding screen, influenza A RNA promoter, Kd (AID 1637)
Details: NMR binding to influenza A RNA promoter
In the case of `Nc1cc(=O)[nH]c(=O)n1Cc1ccco1`, the Kd is reported as > 4 mM. For `COC[C@]12CN(C=O)C3[C@@H]4[C@H](OC)C1[C@]3(C1CC3(O)C(OC)C(O)C4(OC(C)=O)C1C3OC(=O)c1ccccc1)[C@@H](OC)C[C@H]2O` (some centres not stated), the Kd was > 4 mM. In the case of `CCOC(=O)C1CCNCC1`, the Kd is reported as > 4 mM. With `Cc1csc(SCC(=O)N2CCCC2)n1` the Kd was > 4 mM. In the case of `S=c1[nH]nc(-c2cccnc2)n1Cc1ccccc1`, the Kd is reported as > 4 mM. With `COC(=O)c1nc(-c2ccccc2)oc1N(C)C` the Kd was > 4 mM. In the case of `NCc1csc(-c2ccccc2)n1`, the Kd is reported as > 4 mM. In the case of `CC1(C)CC2(C)N(N)C(=O)CN2C(=S)N1` (configuration not stated), the Kd is reported as > 4 mM. With `Cc1cc(N2C(=O)CCC2=O)n(-c2ccccc2)n1` the Kd was > 4 mM. With `O=P(c1ccccc1)(c1ccccc1)C1CCOCC1` the Kd was > 4 mM. In the case of `COc1cccc(N2CCNCC2)c1`, the Kd is reported as > 4 mM. With `O=C(CC1SC(=O)NC1=O)Nc1nccs1` (configuration not stated) the Kd was > 4 mM. For `NS(=O)(=O)c1ccc(NC(=O)C2CC2)cc1`, the Kd was > 4 mM. In the case of `CC(C)=NNC(=O)C(=O)NC(C)(C)C`, the Kd is reported as > 4 mM. In the case of `c1cc2n(c1)CCNC2c1ccncc1` (configuration not stated), the Kd is reported as > 4 mM. In the case of `O=C1C2CC=CCC2C(=O)N1c1ccccc1O` (configuration not stated), the Kd is reported as > 4 mM. In the case of `CCOC(=O)CNc1ncnc2c1nnn2CC`, the Kd is reported as > 4 mM. For `CC(C)(C)NC(=O)CN1C(=O)c2ccccc2S1(=O)=O`, the Kd was > 4 mM. With `CSc1ccc(C(=S)N2CCN(C)CC2)cc1` the Kd was > 4 mM. For `O=C(c1ccncc1)c1ccc(Br)cc1`, the Kd was > 4 mM. With `Fc1ccc(-c2n[nH]c(=S)n2CC2CCCO2)cc1` (configuration not stated) the Kd was > 4 mM. In the case of `O=C(O)CSCc1ccc(Cl)cc1`, the Kd is reported as > 4 mM. For `CC(C)(C)CC(=O)NNC(=O)c1cnccn1`, the Kd was > 4 mM. In the case of `Cc1[nH]c2ccccc2c1C(=O)CSc1ncn[nH]1`, the Kd is reported as > 4 mM. In the case of `CS/C(N)=C\C(C)=O`, the Kd is reported as > 4 mM. In the case of `Cc1cc(OC(=O)c2ccco2)c([N+](=O)[O-])c(=O)[nH]1`, the Kd is reported as > 4 mM. For `NC(C(=O)O)C(O)c1ccccc1` (configuration not stated), the Kd was > 4 mM. For `Cc1ccc(SCc2cc(=O)n3[nH]cnc3n2)cc1`, the Kd was > 4 mM. With `CC1(C)Cc2nc(N3CCOCC3)c(C#N)cc2CO1` the Kd was > 4 mM. For `COc1ccc(NC2=NCC(C)S2)cc1` (configuration not stated), the Kd was > 4 mM. In the case of `O=S(=O)(O)c1cc[n+]([O-])cc1`, the Kd is reported as > 4 mM. For `O=C1NC(=S)S/C1=C/c1ccncc1`, the Kd was > 4 mM. With `CCCN1CCC(N2CCC(O)CC2)CC1` the Kd was > 4 mM. In the case of `NC(=O)C1CCN(C(=O)c2ccccc2F)CC1`, the Kd is reported as > 4 mM. In the case of `Cc1oc(-c2ccccc2)cc1C(=O)O`, the Kd is reported as > 4 mM. With `O=C1NC(=O)/C(=C\c2ccncc2)S1` the Kd was > 4 mM. In the case of `Cc1ccc(CN2C3=NC(=O)CN3c3ccccc32)cc1`, the Kd is reported as > 4 mM. In the case of `O=C1CNc2cc(C(=O)O)ccc2N1`, the Kd is reported as > 4 mM. With `O=c1[nH]cc(NCc2ccco2)c(=O)[nH]1` the Kd was > 4 mM. In the case of `Cc1cc(C)n(S(=O)(=O)c2cc(C)c(C)cc2C)n1`, the Kd is reported as > 4 mM. With `Cc1cc(C(=O)NCc2cccnc2)no1` the Kd was > 4 mM. For `CC1(c2ccncc2)NC(=O)NC1=O` (configuration not stated), the Kd was > 4 mM. For `NCc1c[nH]c2ccccc12`, the Kd was > 4 mM. For `CN(C)c1nc(N2CCOCC2)c2cnn(C)c2n1`, the Kd was > 4 mM. For `CC(=O)c1cccc(N=C2NC(=O)CS2)c1`, the Kd was > 4 mM. With `Oc1ccc(C2SCCS2)cc1` the Kd was > 4 mM. For `CC(C)C(C)/C=C/C(C)[C@H]1CCC2C3=CCC4CC(=O)CC[C@]4(C)C3CC[C@@]21C` (some centres not stated), the Kd was > 4 mM. With `CC(=O)N1CCN(S(=O)(=O)c2ccccc2)CC1` the Kd was > 4 mM. With `CSc1nc(=O)[nH]c2c1CCC2` the Kd was > 4 mM. For `COCCOc1nc2ccccc2nc1C`, the Kd was > 4 mM. For `CCc1ccccc1NC(=O)c1cnccn1`, the Kd was > 4 mM. In the case of `O=C1c2cccnc2C(=O)N1Cc1ccc2c(c1)OCO2`, the Kd is reported as > 4 mM. For `CCc1cc2c(SCC(=O)O)ncnc2s1`, the Kd was > 4 mM. For `Nc1nc(-c2ccc(O)cc2)cs1`, the Kd was > 4 mM. With `NC(=O)CC(=O)NC12CC3CC(CC(C3)C1)C2` the Kd was > 4 mM. In the case of `Nc1ncnc(NCc2cccnc2)c1[N+](=O)[O-]`, the Kd is reported as > 4 mM. For `O=S1(=O)NC(=NCc2ccco2)c2ccccc21`, the Kd was > 4 mM. For `CN(c1ccccc1C(=O)N1CCCC1)S(C)(=O)=O`, the Kd was > 4 mM. In the case of `CC(=O)Nc1cc(C(N)=O)cc(C(N)=O)c1`, the Kd is reported as > 4 mM. For `O=C(O)C1NCCc2ccccc21` (configuration not stated), the Kd was > 4 mM. With `O=C(O)c1ccc2snnc2c1` the Kd was > 4 mM. For `Cn1cnc2cc(NC(=O)c3ccco3)ccc21`, the Kd was > 4 mM. In the case of `NC(=O)CSc1ccc2nnc(-c3ccccc3)n2n1`, the Kd is reported as > 4 mM. For `Nc1oncc1-c1ccccn1`, the Kd was > 4 mM. For `C=C1CCC2[C@](C)(CO)[C@H](O)CC[C@@]2(C)[C@@H]1C/C=C1/C(=O)OC[C@H]1O` (some centres not stated), the Kd was > 4 mM. For `CC(=O)c1c(O)c(C)c(O)c2c1OC1=CC(=O)C(C(C)=O)C(=O)C12C` (configuration not stated), the Kd was > 4 mM. With `CC1SC(=NC(=O)c2ccncc2)NC1=O` (configuration not stated) the Kd was > 4 mM. For `OCCCc1nc2ccc(C(F)(F)F)cc2[nH]1`, the Kd was > 4 mM. With `CC(=O)NC(NC(C)=O)c1ccccc1` the Kd was > 4 mM. For `CSc1ncc(C(=O)O)n1Cc1ccccc1`, the Kd was > 4 mM. For `CN1CCC(N2CCOCC2)CC1`, the Kd was > 4 mM. For `O=C(O)c1cccc2c1OCCCO2`, the Kd was > 4 mM.
